High-throughput results from PubChem BioAssay.
CYP2C19 activ = increases human CYP2C19 enzyme activity. recombinant CYP2C19, luciferin-H EGE luminescence; active compounds read high; 0 = fully inhibited enzyme, 1 = untreated enzyme. P33261. 96,000 tested, under 10 active. activation factor at 5 µM;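 active = activation factor of at least 2 at 5 µM in the primary screen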
Target sequence (P33261 whole entry, looked up): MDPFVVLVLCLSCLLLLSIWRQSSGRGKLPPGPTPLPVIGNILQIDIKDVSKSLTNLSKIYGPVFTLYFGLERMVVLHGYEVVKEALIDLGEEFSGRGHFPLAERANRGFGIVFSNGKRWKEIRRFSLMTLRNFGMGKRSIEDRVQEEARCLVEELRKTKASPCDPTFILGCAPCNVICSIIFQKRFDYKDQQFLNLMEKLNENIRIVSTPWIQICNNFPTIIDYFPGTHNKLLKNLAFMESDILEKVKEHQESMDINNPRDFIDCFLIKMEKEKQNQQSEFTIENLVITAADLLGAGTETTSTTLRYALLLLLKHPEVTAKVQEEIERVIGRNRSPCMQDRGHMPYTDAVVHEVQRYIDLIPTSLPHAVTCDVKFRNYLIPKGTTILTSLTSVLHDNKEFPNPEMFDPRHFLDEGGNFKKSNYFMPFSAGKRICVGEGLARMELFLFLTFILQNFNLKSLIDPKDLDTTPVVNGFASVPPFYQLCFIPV
EphB4 ephrin blk = antagonists of human EphB4-ephrin-B2 interaction. EphB4 LBD / TNYL-RAW-Alexa532 peptide, fluorescence polarization. hit rate 0.15% among 97,000. inhibition, % at 7 µM. AID 720;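 active = inhibition above the screen-wide mean inhibition plus 3 SD, cut at about 15% in these data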
CYP2C9 activ = increases human cytochrome P450 2C9 activity. recombinant CYP2C9, luciferin-H conversion, luminescence; active compounds read high; factor 1 = untreated enzyme, 0 = blocked. activation factor at 5 µM. hit rate 1.4% among 96,000. AID 1024;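 active = activation factor of 2 or more for CYP2C9 at a 5 µM dose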
CYP2C19 inhib = blocks human cytochrome P450 2C19; P33261; CYP2C19 Supersomes, luciferin-H EGE luminescence, 30 min; inhibition, % at 5 µM; hit rate 21% among 96,000;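 active = CYP2C19 inhibition above a set limit at 5 µM in the primary screen, cut at about 50% in these data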
CYP2C9 inhib = inhibitors of human CYP2C9. hit rate 20% among 96,000. inhibition, % at 5 µM. P11712. CYP2C9 Supersomes, luciferin-H conversion, luminescence;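 active = blocking of liver enzyme CYP2C9 beyond about 50% at 5 µM, limit read from the data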
A number is an active result; 0 = inactive; - = no result given. Sampled rows, rich in hits. Any-hit rate of the full collection: about 27%.

SMILES | CYP2C19 activ | EphB4 ephrin blk | CYP2C9 activ | CYP2C19 inhib | CYP2C9 inhib
O=C(c1ccco1)N1C(=O)c2cccc3cccc1c23 | 0 | 0 | 3.8 | 0 | 0
O=C(c1cc(S(=O)(=O)N2CCCCC2)ccc1F)N1CCCCC1 | 0 | 0 | 0 | 0 | 0
CCSCCOC(=O)C1=C(C)NC(=O)NC1c1cccc(OC)c1OC (stereo not drawn) | 0 | 0 | 0 | 79.9 | 0
COc1cccc(/C=C/C(=O)c2ccc[nH]2)c1 | 0 | 0 | 0 | 70 | 0
Cc1cc(C)n2c(SCC#N)nnc2n1 | 0 | - | 0 | 0 | 0
O=C(O)CC(CC(=O)Nc1nncs1)c1ccccc1 (stereo not drawn) | 0 | 0 | 0 | 0 | 0
COc1ccc(-c2cc(C(=O)N3CCN(c4ccccc4)CC3)c3ccccc3n2)cc1OC | 0 | 0 | 0 | 88.7 | 92.7
COc1ccc(-c2nc(SC)n(S(=O)(=O)c3ccccc3)n2)cc1 | 0 | 0 | 0 | 69 | 62
Cc1c(CCO)c(=O)n(C)n1C(=O)c1ccc(Cl)cc1 | 0 | 0 | 0 | 56 | 0
Clc1ccc(-c2cc(CSc3ccccc3)on2)cc1 | 0 | 0 | 0 | 0 | 0
Cc1ccc(NC(=O)/C(=C\c2ccccc2)NC(=O)/C=C/c2ccccc2)cc1 | 0 | 0 | 0 | 0 | 0
N#CCCN(C(=O)Nc1ccccc1)c1ccccc1 | 0 | 0 | 0 | 60 | 0
CC(=O)Nc1ccc(S(=O)(=O)Nc2ccc(NC(=O)c3ccco3)cc2)cc1 | 0 | 0 | 0 | 0 | 0
O=C(C1CCCN(Cc2ccccc2C(F)(F)F)C1)N1CCCCC1 (stereo not drawn) | 0 | 0 | 0 | 0 | 0
Clc1ccccc1CSc1nnc(-c2ccncc2)o1 | 0 | 0 | 0 | 95.0 | 89.7
CSc1nc2ccccc2n1CC(=O)Nc1ccccc1 | 0 | 0 | 0 | 93.1 | 78.9
O=c1c(-c2ccco2)[n+]([O-])c2ccccc2n1OCc1ccccc1 | 0 | 0 | 0 | 0 | 0
Cc1cc(NC(=O)COC(=O)c2n[nH]c3ccccc23)no1 | 0 | 0 | 0 | 0 | 0
C=CCNc1nc(Nc2ccc(OC)cc2)nc(OCC)n1 | 0 | 0 | 0 | 0 | 0
COCCNc1oc(COc2cccc(C)c2)nc1C#N | 0 | 0 | 0 | 56.8 | 0
CSc1ccc(CN2CCC(O)CC2)cc1 | - | 0 | - | - | -
Cc1nc(C(F)(F)F)nc(Nc2ccc(Br)cc2)c1C#N | 0 | 0 | 0 | 64 | 0
Cc1ccc(C(=O)NCCSC(C)(C)C)cc1 | 0 | 0 | 0 | 67.5 | 0
COc1ccc(C(c2nnnn2CC2CCCO2)N2CCN(c3cccc(C)c3C)CC2)cc1 (stereo not drawn) | 0 | 0 | 0 | 0 | 66
O=C(OCC#CCSc1nnc(-c2ccncc2)o1)c1cccs1 | 0 | 0 | 0 | 79 | 78
SMILES | CYP2C19 activ | EphB4 ephrin blk | CYP2C9 activ | CYP2C19 inhib | CYP2C9 inhib
CO/N=C(/CNC(=O)c1ccc(F)cc1)c1ccc(Cl)cc1 | 0 | 0 | 0 | 85.5 | 64.2
CCCOC(=O)c1ccc(Oc2c(-c3ccc(O)cc3O)n[nH]c2C)cc1 | 0 | 0 | 0 | 87.4 | 97.5
COc1ccc(C(OC(=O)c2ccco2)C(=O)NC2CCCCC2)cc1 (stereo not drawn) | - | 0 | - | - | -
O=C(c1noc2c1CCCC2)N1CCN(C(c2ccccc2)c2ccccc2)CC1 | 0 | - | 0 | 0 | 0
COc1ccc(C(=O)NCC(c2ccc(F)cc2)N2CCOCC2)cc1S(=O)(=O)N1CCCC1 (stereo not drawn) | 0 | 0 | 0 | 92 | 0
CCOC(=O)c1ccc(OCC(=O)c2ccc(O)cc2O)cc1 | 0 | 0 | 0 | 0 | 0
CC1CCN(C(=O)C2CCN(S(=O)(=O)c3cccnc3)CC2)CC1 | 0 | 0 | 0 | 0 | 0
CCCC1C2C(=O)N(c3ccccc3OC)C(=O)C2ON1c1ccccc1 (stereo not drawn) | 0 | 0 | 0 | 95 | 70
CC(Sc1n[nH]c(N)n1)c1nc2scc(-c3cccs3)c2c(=O)[nH]1 (stereo not drawn) | 0 | 0 | 0 | 0 | 58.6
C=CCNCCCCOc1c(Cl)cc(C)cc1Br | 0 | 0 | 0 | 57.2 | 0
Cc1nnc(SCC(=O)N2CCOCC2)n1C | 0 | 0 | 0 | 0 | 0
Cc1cc(C)nc(N2CCCC(C(=O)NCc3cccc(C(F)(F)F)c3)C2)n1 (stereo not drawn) | 0 | 0 | 2.1 | 0 | 0
COC(=O)CSc1ncnc2c1cnn2Cc1ccccc1 | 0 | 0 | 0 | 68.5 | 0
O=C(NC1CC2CCCC(C1)N2S(=O)(=O)c1ccccc1)C1CCCCC1 (stereo not drawn) | 0 | 0 | 0 | 0 | 60.4
CCOC(=O)c1c(C)nc2sc(C(=O)Nc3ccc(OC)cc3)c(N)c2c1-c1ccc(OC)cc1 | 0 | 0 | 0 | 81.3 | 85.1
CN1C(=O)NC(c2ccccc2)C2=C1CN(Cc1ccccc1)C2=O (stereo not drawn) | - | 0 | - | - | -
Cc1cccc(NC(=O)N2CCCC2C(=O)NCc2cccs2)c1 (stereo not drawn) | 0 | 0 | 0 | 0 | 0
Cc1ccc(C(C#N)c2ccc(C(=O)c3ccc(F)cc3)cc2)cc1 (stereo not drawn) | 0 | 0 | 0 | 0 | 59.7
CCOc1ccc(C(C)(C)C)cc1S(=O)(=O)N1CC(C)OC(C)C1 (stereo not drawn) | 0 | 0 | 0 | 79 | 63
Cc1cccc(-n2c(Cn3nc(C)c([N+](=O)[O-])c3C)n[nH]c2=S)c1 | 0 | 0 | 0 | 0 | 0
Nc1ccc(-n2nncc2-c2ccc(Cl)cc2)cc1 | 0 | 0 | 0 | 64 | 57
COc1ccc(C2CC(=O)N3CN(Cc4ccco4)CSC3=C2C#N)cc1 (stereo not drawn) | 0 | 0 | 0 | 0 | 0
O=C(O)CCn1c(=O)sc2ccccc21 | 0 | 0 | 0 | 0 | 0
O=c1oc2ccccc2c(Nc2ccc(O)cc2)c1[N+](=O)[O-] | 0 | 0 | 0 | 0 | 0
CC(Cc1c[nH]c2ccccc12)NC(=O)C1CCCNC1=O (stereo not drawn) | 0 | 0 | 0 | 0 | 0
SMILES | CYP2C19 activ | EphB4 ephrin blk | CYP2C9 activ | CYP2C19 inhib | CYP2C9 inhib
O=C(NC1CCCCC1)C1CCN(S(=O)(=O)c2cccc3cccnc23)CC1 | 0 | 0 | 3.4 | 55 | 0
CCOC(=O)c1cccc(NC(=O)Cn2cc3c(n2)CCC(C)C3)c1 (stereo not drawn) | 0 | - | 0 | 0 | 75.4
O=C(c1cc2ccccc2o1)N1CCN(S(=O)(=O)c2cccs2)CC1 | 0 | 0 | 0 | 0 | 0
C=CC[n+]1c(-c2ccc(OC)cc2)csc1NNC(=O)Nc1ccccc1 | 0 | 0 | 0 | 0 | 0
Nc1nnc(SCc2ccccc2Cl)s1 | 0 | 0 | 0 | 68 | 0
COc1ccc(NC(=O)CCN2CCN(S(=O)(=O)c3cc(Cl)ccc3OC)CC2)cc1 | 0 | 0 | 0 | 96.8 | 64.8
CCOC(=O)Cc1cc(=O)n2[nH]c(C)cc2n1 | 0 | 0 | 0 | 0 | 0
